One experiment relates to JEG-3. The experiment can be described thus: Primary qHTS to identify gynecologic anti-cancer compounds using libraries of approved drugs and bioactive compounds (AID 1345084). Further: nearly all actives have a fitted effect of over 55% in size. The conditions noted are these: Gynecologic cancer cell panel viability, ATPlite luminescence, 48 h; series mostly up to 57.5 µM. Summed up: (§1)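 Cells, 1,000 per well, plated 16 h, then exposed 48 h at 37 C to compounds. Viability by ATPlite luminescence after 15 min at room temperature.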
For orientation: In qHTS, concentration-response curves come from the screen itself.

The test system of a further experiment is OV90. Described as above. As to conditions: Gynecologic cancer cell panel viability, ATPlite luminescence, 48 h; series mostly up to 57.5 µM. The method, boiled down: as §1
On the technique in general: In ATP-based viability assays light output follows the ATP content of the culture.

Another experiment relates to PA-1. The description is as above. The conditions noted are these: Gynecologic cancer cell panel viability, ATPlite luminescence, 48 h; series mostly up to 57.5 µM. Summed up: as §1
For the next experiment, the system named is SKOV3. The experiment is described as above. The conditions noted are these: Gynecologic cancer cell panel viability, ATPlite luminescence, 48 h; series mostly up to 57.5 µM. The method, boiled down: as §1
The next experiment has as its system Tov-21-G. The experiment is described as above. The conditions noted are these: Gynecologic cancer cell panel viability, ATPlite luminescence, 48 h; series mostly up to 57.5 µM. The method, boiled down: as §1
Another experiment has as its system Tov112D. The description is as above. As to conditions: Gynecologic cancer cell panel viability, ATPlite luminescence, 48 h; series mostly up to 57.5 µM. The method, boiled down:
as §1

Experiment [1] is described as follows: Drug repurposing screens with cells derived from glioblastoma tumor samples (AID 1345199). Further: nearly all actives have a fitted effect of over 40% in size. Further: potency means the concentration at half of the fitted maximal effect. The conditions noted are these: GBM patient neurospheres viability, ATP luminescence, 48 h. The method, boiled down: (§2)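 Four patient lines of CD133+ GBM neurospheres were screened at several concentrations; hits were retested in those lines plus three slower-growing GBM lines, using 48-hour treatment and ATP-based viability.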

Another experiment has as its system astro. The description is as above. The conditions noted are these: viability, ATP luminescence, 48 h; series mostly up to 45.9 µM. The method, boiled down:
as §2

Where [2] appears, read: at 20 µM (top of the series), tumour line C.
[3] abbreviates: at 21.2 µM (top of the series), tumour line B.
Setting [4] is: at 21.2 µM (top of the series), tumour line D.
The mark [5] stands for this setting: at 21.3 µM (top of the series), tumour line A.
The mark [6] stands for this setting: at 45.9 µM (top of the series), tumour line B.
Where [7] appears, read: at 45.9 µM (top of the series), tumour line D.
[8] abbreviates: at 46 µM (top of the series), tumour line A.
Setting [9] is: at 46.1 µM (top of the series), tumour line C.

Inconclusive results are not listed. Unmarked numbers belong to inactive results. The source made the active and inactive calls. The call rests on the fitted dose curve; in most records, active means well fitted curve in the direction sought with a large enough effect; inconclusive means small, poorly fitted or top-dose-only effect, or another doubt; inactive means no such curve, though single readings can be large; an effect the other way counts as inactive or inconclusive.
On the % scale 0 is the no-effect control and ±100 the full control effect.

As to `OC[C@H]1O[C@H](O[C@]2(CCl)O[C@H](CCl)[C@@H](O)[C@@H]2O)[C@H](O)[C@@H](O)[C@H]1Cl`, the Potency entry in the experiment on JEG-3, in the experiment on OV90, with PA-1, in the experiment with SKOV3, in the experiment on Tov-21-G and in the experiment with Tov112D was “inactive” each time.

On to `CC1(C)O[C@@H]2C[C@H]3[C@@H]4C[C@H](F)C5=CC(=O)CC[C@]5(C)[C@H]4[C@@H](O)C[C@]3(C)[C@]2(C(=O)CO)O1`, for which the Potency result in the experiment on JEG-3, in the experiment on OV90, with PA-1, with SKOV3, with Tov-21-G and in the experiment on Tov112D was “inactive” each time. Besides, in the experiment with astro, the Potency result is “inactive”. The activity, negative = cell killing in experiment [1] (setting [2]) was -16.9%; in experiment [1] (setting [3]) it was -8.1%; in experiment [1] (setting [4]), -28%; in experiment [1] (setting [5]) it was -15.3%.

On to `O=C(O)CNC(=O)c1ccccc1`, for which the Potency entry in the experiment on JEG-3, with OV90, with PA-1, in the experiment with SKOV3, in the experiment with Tov-21-G and in the experiment with Tov112D was “inactive” each time. For the same molecule, the Potency entry in the experiment with astro is “inactive”. Also, the activity, negative = cell killing in experiment [1] (setting [6]) was -9.91%; in experiment [1] (setting [7]), -0.469%; in experiment [1] (setting [8]) it was 3.77%; in experiment [1] (setting [9]), -1.09%.

For the molecule `CC(=O)OCC(=O)[C@@]1(O)[C@H](C)C[C@H]2[C@@H]3CCC4=CC(=O)C=C[C@]4(C)[C@@]3(F)[C@@H](O)C[C@@]21C`, the Potency result in the experiment with JEG-3, with OV90, with PA-1, in the experiment with SKOV3, in the experiment with Tov-21-G and with Tov112D was “inactive” in each case. Besides, in the experiment with astro, the Potency result is “inactive”. In addition, the activity, negative = cell killing in experiment [1] (setting [2]) was -1.02%; in experiment [1] (setting [3]), -13.3%; in experiment [1] (setting [4]), -10.9%; in experiment [1] (setting [6]), 1.42%; in experiment [1] (setting [7]), -14.4%; in experiment [1] (setting [9]) it was -7.18%.

With `C=C1C(=C/C=C2\CCC[C@]3(C)[C@@H]([C@H](C)/C=C/[C@@H](O)C4CC4)CC[C@@H]23)C[C@@H](O)C[C@@H]1O`, the Potency entry in the experiment on JEG-3, with OV90, in the experiment on PA-1, in the experiment with SKOV3, in the experiment on Tov-21-G and in the experiment with Tov112D was “inactive” each time.

As to `CC1(C)O[C@@H]2C[C@H]3[C@@H]4C[C@H](F)C5=CC(=O)C=C[C@]5(C)[C@H]4[C@@H](O)C[C@]3(C)[C@]2(C(=O)CO)O1`, the Potency entry in the experiment with JEG-3, in the experiment with OV90, in the experiment on PA-1, with SKOV3, in the experiment with Tov-21-G and with Tov112D was “inactive” each time. Further, in the experiment on astro, the Potency entry was “inactive”. In addition, the activity, negative = cell killing in experiment [1] (setting [2]) is 3.76%; in experiment [1] (setting [3]), 2.57%; in experiment [1] (setting [4]) it was -8.48%; in experiment [1] (setting [5]), 19%.

For `CC(=O)CC(c1ccc([N+](=O)[O-])cc1)c1c(O)c2ccccc2oc1=O` (stereo not given), the Potency result with JEG-3, with OV90, in the experiment with PA-1, in the experiment with SKOV3, in the experiment on Tov-21-G and in the experiment on Tov112D was “inactive” each time. In addition, the activity, negative = cell killing was 0.914% in experiment [1] (setting [2]), -11% in experiment [1] (setting [3]) and -16.8% in experiment [1] (setting [4]).

As for `Cc1c(F)c(N2CCNC(C)C2)cc2c1c(=O)c(C(=O)O)cn2C1CC1` (stereo not given), the Potency result with JEG-3, in the experiment with OV90, with PA-1, in the experiment on SKOV3, in the experiment on Tov-21-G and in the experiment on Tov112D was “inactive” throughout. In addition, the Potency result in the experiment on astro is “inactive”. The activity, negative = cell killing in experiment [1] (setting [6]) was -3.48%; in experiment [1] (setting [7]), 3.74%; in experiment [1] (setting [8]), -33%; in experiment [1] (setting [9]), -2.18%.

As to `Nc1nc2ncc(CNc3ccc(C(=O)N[C@@H](CCC(=O)O)C(=O)O)cc3)nc2c(=O)[nH]1`, the Potency result in the experiment with JEG-3, in the experiment on OV90, with PA-1, with SKOV3, in the experiment on Tov-21-G and in the experiment with Tov112D was “inactive” throughout. The Potency result with astro is “inactive”. For the same molecule, the activity, negative = cell killing in experiment [1] (setting [6]) is -3.4%; in experiment [1] (setting [7]) it was 4.54%; in experiment [1] (setting [8]), -10.5%; in experiment [1] (setting [9]) it was -9.36%.

Consider `OC[C@@H](O)[C@@H](O[C@@H]1O[C@H](CO)[C@H](O)[C@H](O)[C@H]1O)[C@H](O)[C@@H](O)CO`, for which the Potency result in the experiment with JEG-3, with OV90, with PA-1, in the experiment on SKOV3, with Tov-21-G and in the experiment with Tov112D was “inactive” throughout. Besides, the Potency result with astro is “inactive”. Further, the activity, negative = cell killing in experiment [1] (setting [6]) was -6.48%; in experiment [1] (setting [7]), -4.42%; in experiment [1] (setting [8]), -40.2%; in experiment [1] (setting [9]), -3.02%.

As for `Cc1nc2n(c(=O)c1CCN1CCC(c3noc4cc(F)ccc34)CC1)CCC[C@H]2O`, the Potency result in the experiment with JEG-3, with OV90, in the experiment on PA-1, with SKOV3, in the experiment with Tov-21-G and in the experiment on Tov112D was “inactive” each time. Further, the values for the activity, negative = cell killing in experiment [1] (setting [6]), in experiment [1] (setting [7]) and in experiment [1] (setting [9]) were -11%, -35.1% and -8.74%, respectively. Besides, in experiment [1] (tumour line A), the Potency was 15.8 µM (active).

For `c1ccc(CNCCNCc2ccccc2)cc1`, the Potency result in the experiment on JEG-3, in the experiment with OV90, with PA-1, in the experiment with SKOV3, in the experiment on Tov-21-G and with Tov112D was “inactive” throughout. For the same molecule, the Potency result in the experiment on astro was “inactive”. Further, the figures for the activity, negative = cell killing in experiment [1] (setting [6]), in experiment [1] (setting [7]) and in experiment [1] (setting [9]) were -9.72%, -12.2% and -25.1%, respectively. Further, the Potency in experiment [1] (tumour line A) was 22.4 µM (active).

With `COc1cc2c(cc1OC)[C@@H]1CC(=O)[C@@H](CC(C)C)CN1CC2`, the Potency entry in the experiment on JEG-3, with OV90, in the experiment with PA-1, in the experiment on SKOV3, with Tov-21-G and in the experiment on Tov112D was “inactive” in each case. For the same molecule, the activity, negative = cell killing in experiment [1] (setting [9]) was 1.4%. Moreover, in experiment [1] (tumour line A), the Potency is 28.2 µM (active).

For `CN=C(NC#N)NCCSCc1csc(N=C(N)N)n1`, the Potency entry in the experiment with JEG-3, in the experiment with OV90, with PA-1, in the experiment with SKOV3, in the experiment on Tov-21-G and in the experiment on Tov112D was “inactive” throughout. For the same molecule, the Potency entry in the experiment with astro is “inactive”. Moreover, the activity, negative = cell killing in experiment [1] (setting [6]) was -9.85%; in experiment [1] (setting [7]), 14.9%; in experiment [1] (setting [8]) it was -18.5%; in experiment [1] (setting [9]), -6.9%.

The record behind these values is PubChem BioAssay (NCATS).
